Rows were chosen to be rich in hits. Some 7.4% of all compounds tested hit in one or more screens of this group.
ELG1 genotoxic: inducers of genotoxicity in HEK293T ELG1-luciferase cells. Potency, µM (highest dose often 46 µM), for the others: at the highest dose activity change, positive = activation, most hits filed as activators. HEK293T ELG1-luciferase reporter, luminescence, 16 h. 330,000 compounds, 1.3% hits; also: % of control where 0% means no effect; nearly all actives have a fitted effect of over 60% in size
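ELG1-luciferase HEK293T cells, 2,000/well; compound pinned in; 16 hr, 37 °C, 5% CO2; ONE-Glo, 30 min RT; luminescence on CCD imager.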
Luc counter: counter-screen: inhibitors of Kinase-Glo firefly luciferase. Q27757. Kinase-Glo luciferase, ATP luminescence, 8 min. Potency, µM (highest dose often 38.3 µM), for inactives: top-dose activity change, negative = inhibition, most hits filed as inhibitors. 200,000 compounds, 0.28% hits; also: % is scaled to controls: 0 for no effect and ±100 for the full control effect; nearly all actives have a fitted effect of over 60% in size
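Substrate mix (final 50 mM imidazole pH 7.2, 50 mM KCl, 7 mM MgCl2, 10 uM ATP, 0.01% Tween 20, 0.05% BSA) plus pin-tool compound, then Kinase-Glo detection mix; 8 min ambient, luminescence read.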
Rab9 promoter act: Rab9 promoter activation. Huh7 Rab9 promoter-luciferase reporter, luminescence, 24 h. Potency, µM (titrated, usually from 9.22 µM), inactives show at the top dose activation, negative = inhibition, hits mostly activators. 320,000 compounds, 2.8% hits. AID 485297; also: % of control where 0% means no effect; nearly all actives have a fitted effect of over 60% in size
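Luminescence from Amplite-detected luciferase (10 minutes, ambient) reports Rab9 promoter activation. Before that, stable Rab9-luciferase Huh7 cells (1500/well, reduced-serum OP-MEM I plus 10% FBS) were exposed to compound for 24 hours at 37C.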
FLuc modulator: firefly luciferase modulation, counter-screen for miR-21 project; 360,000 compounds, 6.9% hits; purified FLuc, Km substrates, luminescence inhibition; P08659; Potency, µM (titrated, usually from 57.5 µM), inactives show top-dose activity change, negative = inhibition, hits mostly inhibitors; AID 588342;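 also: plate controls were vehicle for no effect and reference inhibitor for full effect; nearly all actives have a fitted effect of over 55% in size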
Target sequence (P08659 whole entry, looked up): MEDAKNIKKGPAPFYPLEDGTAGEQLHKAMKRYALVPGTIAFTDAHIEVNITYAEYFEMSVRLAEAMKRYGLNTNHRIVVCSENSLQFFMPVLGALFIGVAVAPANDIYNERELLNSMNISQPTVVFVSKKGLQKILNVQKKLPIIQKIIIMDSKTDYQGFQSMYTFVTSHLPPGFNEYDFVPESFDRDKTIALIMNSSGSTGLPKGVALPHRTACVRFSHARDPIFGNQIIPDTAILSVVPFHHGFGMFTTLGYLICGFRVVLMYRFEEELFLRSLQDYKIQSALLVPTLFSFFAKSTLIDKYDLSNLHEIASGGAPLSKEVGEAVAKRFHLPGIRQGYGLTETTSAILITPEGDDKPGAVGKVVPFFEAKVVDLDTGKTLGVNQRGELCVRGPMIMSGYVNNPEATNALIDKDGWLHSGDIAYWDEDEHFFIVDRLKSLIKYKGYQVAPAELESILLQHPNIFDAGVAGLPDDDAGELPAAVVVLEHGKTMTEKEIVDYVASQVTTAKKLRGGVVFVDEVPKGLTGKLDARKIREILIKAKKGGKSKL
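Purified P. pyralis luciferase (10nM final) with 10uM D-luciferin and 10uM ATP (Km levels) in 50mM Tris acetate pH 7.5, 10mM Mg acetate, 0.01% Tween-20, 0.05% BSA; qHTS 6-point titration, ~60 µM downward; luminescence read.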
NPC1 promoter act: NPC1 promoter activation; Huh7 NPC1 promoter luciferase reporter, 24 h; Potency, µM (series often up to 9.22 µM), for inactives: at the highest dose activation, hits mostly activators; 320,000 compounds, 2.4% hits; AID 485313; also: % of control where 0% means no effect; nearly all actives have a fitted effect of over 60% in size
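Huh7 cells stably carrying NPC1 promoter–luciferase, plated in Opti-MEM with 10% FBS for 2 h, were exposed to compound in DMSO for 24 h at 37 °C; luciferase reagent was added for 10 min and luminescence read.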
SMN2 splice enh: enhancers of SMN2 splice variant expression | 210,000 compounds, 2.8% hits | Potency, µM (series often up to 46.1 µM), inactives show at the top dose activity change, positive = activation, hits mostly activators | HEK293 SMN2-luciferase splicing reporter, luminescence, 30-36 h; also: % of control where 0% means no effect; nearly all actives have a fitted effect of over 55% in size
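qHTS luciferase splicing reporter: luminescence rises when SMN2 exon 7 is included in transfected HEK293 cells. Compound exposure lasted 30-36 h at 37C, with 4.5 mM final sodium butyrate as control, followed by a ONE-Glo read.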
The depositor's hits bear a star; ? = inconclusive; nt = not tested or not shown. Calls follow the shape of the dose curve; as a rule, active = well fitted curve in the direction sought with a large enough effect; inconclusive = small, poorly fitted or top-dose-only effect, or another doubt; inactive = no such curve, though single readings can be large; an effect the other way counts as inactive or inconclusive. Potency is read from the fitted curve at half-maximal effect.

SMILES	ELG1 genotoxic	Luc counter	Rab9 promoter act	FLuc modulator	NPC1 promoter act	SMN2 splice enh
Cc1ccc(S(=O)(=O)C2(C(=O)Nc3ccc(Cl)c(C(F)(F)F)c3)CC2)cc1	nt	nt	nt	-4%	nt	-24%
CN(CC(=O)Nc1cccc(F)c1)C(=O)c1cn2ccccc2n1	2%	nt	-2%	3%	0%	nt
CCOC(=O)c1ccc(CN(Cc2ccccc2C)S(=O)(=O)c2ccc(F)c(C)c2)cc1	nt	nt	nt	-5%	nt	nt
O=C(NCc1cccc(F)c1)c1ccc(CS(=O)c2ccccc2Cl)o1 (configuration not stated)	nt	nt	nt	0%	nt	nt
COc1ccc(-c2noc(-c3ccccc3C(=O)Nc3cccc(OC)c3)n2)cc1	-1%	-5%	-2%	11µM*	5%	-35%
Cc1cccc(NC(=O)C2C3CCCCC32)c1 (configuration not stated)	?	nt	?	19µM*	?	nt
Cc1cccc(NC(=O)CSc2cc(C)c3ccccc3n2)c1	nt	nt	nt	-18%	nt	8.9µM*
N#C/C(=C\c1ccc(-c2ccccc2Cl)o1)C(=O)Nc1nc2ccccc2s1	5%	-2%	0%	?	8%	-15%
COC(=O)c1ccc(/C=N/NC(=O)c2cccc(F)c2)cc1	?	?	3.2µM*	-66%	2µM*	14µM*
Cc1ccc(-n2cc(CNCCCN3CCCC3=O)c(-c3ccc(F)cc3)n2)cc1	-2%	-2%	-14%	?	0%	nt
COc1ccc(C)cc1NC(=O)N1CCN(S(=O)(=O)c2ccc3c(ccn3C)c2)CC1	nt	nt	nt	-1%	nt	nt
Cc1ccc(C(=O)NC2CCc3ccccc3C2=O)cc1 (configuration not stated)	5%	-7%	2.2µM*	12µM*	2.5µM*	13µM*
COc1ccc(-n2ncc3c(NCc4ccccn4)ncnc32)cc1	?	-2%	?	15µM*	?	?
Cc1cccc(N(C)c2nc3ccccc3c3nnc(C)n23)c1	nt	nt	nt	-1%	nt	nt
Cc1ccccc1-c1nnc(CN2CCN(c3cccc(C)c3C)CC2)o1	nt	nt	nt	-12%	nt	9%
Oc1csc(Cc2nc(-c3ccc(-c4ccccc4)cc3)cs2)n1	11%	-9%	?	?	?	4%
O=C(Nc1cc(C(=O)Nc2ccccc2C(=O)O)cc(C(=O)Nc2ccccc2C(=O)O)c1)c1ccccc1	23%	nt	-3%	3%	0%	nt
CCCOc1ccc(-c2nc(-c3ccc([N+](=O)[O-])cc3)cs2)cc1	-1%	nt	?	?	-2%	nt
CCN(CC)c1ccc(NC(=O)CSc2nnc(C)c(=O)[nH]2)cc1	nt	nt	nt	?	nt	10%
CCC(NC(=O)Cc1c(C)c2cc3c(cc2oc1=O)OC(C)(C)CC3)C(=O)O (configuration not stated)	10%	nt	2µM*	21µM*	3.2µM*	nt
N#Cc1c(NC(=O)c2ccco2)sc2c1CCC2	-1%	nt	5%	-1%	-6%	nt
CCc1ccc(CNC(=O)c2cnc3sc(N4CCCCC4)nn3c2=O)cc1	nt	nt	nt	-6%	nt	nt
COc1cccc(Nc2nc(-c3ccc4c(c3)OCCO4)cs2)c1	?	4%	3.2µM*	3.4µM*	?	14µM*
Cc1cccc(/C=N/Nc2ccc3ccccc3n2)c1	0.23µM*	?	?	0.076µM*	?	-36%
CC/C=C\C/C=C\C/C=C\C/C=C\C/C=C\C/C=C\CCC(=O)O[C@H](COCCCCCCCCCCCCCCCC)COP(=O)([O-])OCC[N+](C)(C)C	nt	-1%	nt	nt	nt	0%
CC(=O)c1c(C)oc2ccc(N(C(=O)Oc3ccccc3)S(=O)(=O)c3ccc(Cl)cc3)cc12	nt	nt	nt	4%	nt	-9%
Cc1cc(C)cc(-n2ccnc2SCC(=O)Nc2ccc3c(c2)OCO3)c1	nt	nt	nt	-15%	nt	nt
CCc1ccc(NC(=S)N2CCN(C)CC2)cc1	?	nt	?	6µM*	29%	nt
COc1cc(OC)c(NC(=O)c2c(N3CCCC3=O)c3cc(C)ccc3n2C)cc1Cl	nt	nt	nt	7%	nt	nt
Clc1nnc(N/N=C/c2ccccc2)c2ccccc12	7.1µM*	-20%	?	2.7µM*	21%	18µM*

Screens from PubChem.
